± gives the standard error. Whole data set: some 1,300 sequences, median “fluorescence a.u.” near 38, cut for the highest 2% near 280. This excerpt belongs to a sample that is enriched for the highest values.
Biological target: terminal deoxynucleotidyl transferase (calf thymus) (UniProt P06526)
Assay: TdT poly-dT extension signal (Cy3 hybridisation fluorescence, uncapped minus capped) (fluorescence a.u.); higher = more efficient initiation of TdT extension
Settings: initiator chemistry: L-DNA (mirror-image), free 5'-OH (3'-tethered via HEG linker)
Protocol: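 All mono- to pentamer D-DNA or L-DNA initiators were made by forward (3'->5') photolithographic in situ synthesis on glass on a hexaethylene glycol linker, leaving a free 5'-OH. Each was made in uncapped and DMTr-dT-capped versions, about 11 replicates each. Arrays were extended with calf thymus TdT (0.2 U/uL), 100 uM dTTP and 0.25 mM CoCl2 for 120 min at 37 C, hybridised with an rA18-Cy3 probe and scanned at 532 nm. The value is the mean uncapped minus the mean capped signal. IDs read 5'->3'. L-DNA is mirror-image; D-DNA 5'-OH initiators were below LOD (no extension).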

Chain of terminal deoxynucleotidyl transferase (calf thymus) (P06526 whole entry): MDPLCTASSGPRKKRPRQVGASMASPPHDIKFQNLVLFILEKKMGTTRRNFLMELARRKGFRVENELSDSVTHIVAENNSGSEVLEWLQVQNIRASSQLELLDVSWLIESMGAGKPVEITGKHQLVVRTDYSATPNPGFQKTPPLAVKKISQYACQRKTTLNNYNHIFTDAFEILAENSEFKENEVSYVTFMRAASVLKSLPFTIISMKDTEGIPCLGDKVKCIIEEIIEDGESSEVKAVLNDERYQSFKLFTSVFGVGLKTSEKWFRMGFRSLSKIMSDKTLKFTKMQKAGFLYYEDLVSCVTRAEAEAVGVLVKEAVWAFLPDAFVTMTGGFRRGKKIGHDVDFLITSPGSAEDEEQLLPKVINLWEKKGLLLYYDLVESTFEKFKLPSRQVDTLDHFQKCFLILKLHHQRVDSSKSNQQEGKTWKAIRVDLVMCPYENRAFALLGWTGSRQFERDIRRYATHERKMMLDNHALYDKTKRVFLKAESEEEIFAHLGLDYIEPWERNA

Sequence	TdT poly-dT extension signal
TACTG	153 ± 14
AAAAG	101 ± 8.9
ACGAA	76.9 ± 4.9
GTCCT	117 ± 9.6
GTACG	158 ± 12
ATAGC	182 ± 14
AGCGC	57.8 ± 6.1
CTAGC	134 ± 8.7
CTAGG	182 ± 8.8
CAGTG	49.3 ± 7.1
TTCC	293 ± 17
CTAGT	157 ± 12
TTGAA	339 ± 42
GCCTG	90.6 ± 8.8
TTAAC	377 ± 27
CCTA	84.4 ± 13
CACCG	74.4 ± 8.1
ATCAA	236 ± 13
TTAGT	368 ± 28
TTCAT	372 ± 18
GTCGC	137 ± 12
TTATT	381 ± 16
ATAAT	246 ± 19
ATTAT	152 ± 14

Sequence	TdT poly-dT extension signal
TTATA	384 ± 22
GTACA	152 ± 8.5
TTTGG	350 ± 26
CCTAA	98.7 ± 6
TTGAC	338 ± 26
TTGG	274 ± 21
ACGCG	70.6 ± 6.6
TGCAC	141 ± 11
GACGG	117 ± 18
TTCTA	312 ± 31
TTAGA	396 ± 35
TTGT	258 ± 19
ATCCA	153 ± 10
TTATG	340 ± 26
TTCG	284 ± 31
ACCCA	77.1 ± 11
CTCAA	147 ± 10
CCACT	90 ± 7.8
TAAAC	191 ± 19
TTATC	325 ± 29
ATTAG	195 ± 19
CTAAA	224 ± 15
CTTAA	181 ± 12
CTCTA	130 ± 12

Sequence	TdT poly-dT extension signal
CTGGG	141 ± 8.5
TCATT	134 ± 15
CCTGG	79.5 ± 7.8
CTTCA	130 ± 11
TCCCC	175 ± 17
TCTCT	347 ± 200
GCACG	87 ± 5.5
TTTCG	286 ± 22
AGTA	44.2 ± 4.4
CATGG	80 ± 9.5
GGAAG	82.2 ± 8.3
CCGGG	82.9 ± 7.7
TCTC	128 ± 17
TCTCA	199 ± 18
GTGTT	100 ± 8.2
CTCGG	158 ± 9.7
GAGGT	55.2 ± 5.3
GGATC	67.1 ± 5.8
GTTAC	130 ± 11
ACAAC	92.6 ± 6.6
GTAT	140 ± 12
CTAGA	170 ± 11
TTCCC	358 ± 31
ATACG	188 ± 13
